Inconclusive results are not listed. Where a call stands in place of a potency, no number is given. The source made the active and inactive calls. The call rests on the fitted dose curve; in most records, active means well fitted cell-killing curve with a large enough effect in the repeat runs; inconclusive means weak or mixed curves, or effect the other way; inactive means flat fitted curve, though single readings scatter.
Assay: cAMP Responsive Elements (CRE) small molecule antagonists, cell-based qHTS assay: qHTS cell viability counter screen (AID 2060913); further: nearly all actives have a fitted effect of over 40% in size
Settings: CRE-bla HEK293T viability, CellTiter-Glo luminescence, 5 h; series mostly up to 92.4 µM
Excerpt: U.S. Tox21 Program National Center for Advancing Translational Sciences [NCATS] Division of Preclinical Innovation [DPI] U.S. Environmental Protection Agency [EPA] National Institutes of Environmental Health Sciences [NIEHS] National Toxicology Program [NTP] U.S. Food and Drug Administration [FDA] Tox21 Assay Overview: CREB (cyclic-AMP Responsive Element Binding Protein) is a cellular transcription factor. It binds to certain DNA sequences called cAMP Responsive Elements (CRE) and regulates the transcription of the genes. […] This cell line can be used to find agonists/antagonists of the cyclic AMP signaling pathway. The activation of the report gene under culture conditions can be detected by fluorescence intensity. This cell line has been used to screen the Tox21 10K compound library to identify agonists that induce oxidative stress. The cytotoxicity of the Tox21 compound library against the CRE-bla cell line was tested in parallel by measuring the cell viability using CellTiter-Glo assay (Promega, Madison, WI) in the same wells.
Tox21 Assay Protocol Summary: CRE-bla Hek 293T cells were suspended in assay medium (DMEM containing 10% dialyzed FBS, 0.1 mM NEAA, 1 mM sodium pyruvate and 25 mM HEPES) and dispensed at 2,000 cells/4 uL /well into 1536-well black wall/clear bottom plates using a Multidrop Combi (ThermoFisher Scientific, Waltham, MA) dispenser. After the assay plates were incubated at 37 C/5% CO2 for 18 hrs, 23 nL of compounds dissolved in DMSO, positive controls or DMSO only was transferred to the assay plate by a pintool workstation (Kalypsys, San Diego, CA), followed by addition of 1 uL of 1.25uM NKH477 (0.25 uM as final concentration) in assay medium using a Flying Reagent Dispenser (Aurora Discovery, San Diego, CA). The plates were incubated at 37 C and 5% CO2 for 3 hrs. Then 1 uL of LiveBLAzer B/G FRET substrate (Invitrogen, Carlsbad, CA) was added to each well using Bioraptr Flying Reagent Dispenser (FRD, Aurora Discovery, San Diego, CA). The plates were incubated at room temperature for 2 h, then fluorescence intensities were measured using an Envision plate reader (PerkinElmer, Shelton, CT) at Excitation 405nm, Emission 460nm and 530nm. The % activity was determined from the ratio of 460nm/530nm. For cell viability readout that measures cytotoxicity, 4 uL /well of CellTiter-Glo reagent was added into the assay plates using Bioraptr FRD. After 30 min incubation at room temperature, the luminescence intensity in the assay plates was measured using a ViewLux (PerkinElmer, Shelton, CT) plate reader.
Potency means the concentration at half of the fitted maximal effect.

SMILES | Potency | viability change, negative = cytotoxic
C/C=C/C(=O)OCC(C)C | inactive | 
COCC(=O)Nc1c(I)c(C(=O)NCC(O)CO)c(I)c(C(=O)N(C)CC(O)CO)c1I (stereo not given) | inactive | 
COc1cc(C(=S)N2CCOCC2)cc(OC)c1OC | inactive | 
OC(CCl)CCl | inactive | 
Cc1ccc([N+](=O)[O-])c(C)c1 | inactive | 
CCCCN(CCO)CCCC | inactive | 
Cc1cc(=O)c2c(O)c3c(O)cc(=O)c4c3c3c(cc(O)c1c23)C(C)(C)C=4O |  | -18.2% [at 18.9 µM] (inactive)
O=C(NN1CCCC1)NS(=O)(=O)c1ccc(Cl)cc1 | inactive | 
C=Cc1ccc(OC(C)=O)cc1 | inactive | 
CNCCO | inactive | 
Oc1ccc(-c2ccc(O)cc2)cc1 | inactive | 
CC(C)CCOC(=O)c1ccccc1 | inactive | 
CCOC(=O)CC(C(C)=O)C(C)=O | inactive | 
CC/C(=C(\c1ccc(O)cc1)c1ccc(OCCN(C)C)cc1)c1ccccc1 | 68.7 µM (active) | 
CC(Cc1ccc(O)c(O)c1)C(C)Cc1ccc(O)c(O)c1 (stereo not given) | inactive | 
O=C1C=CC(=O)O1 | inactive | 
CCN[C@H]1C[C@H](C)S(=O)(=O)c2sc(S(N)(=O)=O)cc21 | inactive | 
CCO[Si](CCCCl)(OCC)OCC | inactive | 
CCCCC(CC)COCCC#N (stereo not given) | inactive | 
N#CC1(O)CCCCC1 | inactive | 

SMILES | Potency | viability change, negative = cytotoxic
Cc1ccc(N)c([N+](=O)[O-])c1 | inactive | 
CCOCCOCCOCC | inactive | 
CC(=O)OCCCc1ccccc1 | inactive | 
COC(=O)[C@H](Cc1ccccc1)NC(=O)[C@@H](N)CC(=O)O | inactive | 
O=C1CCCCC1C1CCCCC1 (stereo not given) | inactive | 
C#C[C@]1(O)CC[C@H]2[C@@H]3CCc4cc(OC)ccc4[C@H]3CC[C@@]21C | inactive | 
CC[C@]1(O)C[C@@H]2CN(CCc3c([nH]c4ccccc34)[C@@](C(=O)OC)(c3cc4c(cc3OC)N(C)[C@H]3[C@@](O)(C(=O)OC)[C@H](OC(C)=O)[C@]5(CC)C=CCN6CC[C@]43[C@@H]65)C2)C1 | inactive | 
O=C(O)c1cc(Cl)cc([N+](=O)[O-])c1Cl | inactive | 
CC1=C(CC=O)C(C)(C)CCC1 | inactive | 
CCCCCCCCCCCCCCCCCO |  | 0.838% [at 18.9 µM] (inactive)
CN(C)CCCCl | inactive | 
CC(C)CC(C)CC(O)CC(C)C (stereo not given) | inactive | 
CCC(=O)Oc1ccc2c(c1)CC[C@@H]1[C@@H]2CC[C@@]2(C)[C@H]1C[C@@H](OC(=O)CC)[C@@H]2OC(=O)CC | inactive | 
N[C@H]1CN(c2c(F)cc3c(=O)c(C(=O)O)cn(C4C[C@H]4F)c3c2Cl)CC12CC2 (stereo not given in full) | inactive | 
NCCNCCNCCN | inactive | 
NS(=O)(=O)c1ccc(N2CCCCS2(=O)=O)cc1 | inactive | 
c1ccc(C(O[C@H]2CCCN(CCc3ccc4c(c3)OCO4)C2)c2ccccc2)cc1 | inactive | 
CN1CCN(C2=Nc3cc(F)ccc3Cc3ccccc32)CC1 | inactive | 
Cc1cc(O)ccc1O | inactive | 
COC(=O)C1=C(C)NC(COC(N)=O)=C(C(=O)OC(C)C)C1c1cccc(Cl)c1Cl (stereo not given) | inactive | 

— PubChem BioAssay (Tox21)
